According to the supplement of paper PMC10849652:
Targets with a hit are over-represented here; the source holds about 8,800 in all. About 0.5% of all pairs of compound and target were hits.

Columns and labels:
Assay in all cases: log2 fold change, soluble protein after heating vs DMSO (PISA); higher = thermal stabilisation; K562 lysate, 10 uM; active = over 0.2 and 3.5 SD of the protein, either way, in both replicates (recomputed)
[1] = compound: CN1CC[C@H](c2c(O)cc(O)c3c(=O)cc(-c4ccccc4Cl)oc23)[C@H](O)C1 [alvocidib]
Procedure, shortened: (§1)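 Dounce homogenisation of K562 pellets in PBS pH 7.4 with 1 mM MgCl2 produced a crude extract, used at 1 mg/mL protein. Exposure to 10 μM compound lasted 30 min, and aliquots were then heated for 3 min across 48°C-58°C, pooled and brought to 0.5% NP-40 at 4°C. The supernatant after 21,000xg for 90 min was quantified by TMTpro 16plex LC-MS/MS with channel sums equalised. Duplicate values are given as log-two fold change in thermal stability relative to solvent controls.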

[2] = compound: CN1CCc2c(c3ccccc3n2Cc2ccc(C(=O)NO)cc2)C1 [Tubastatin A]
Procedure, shortened: as §1

[3] = compound: CNC(=O)C1=CC=CC=C1NC2=NC(=NC=C2Cl)NC3=C(C=C(C=C3)N4CCOCC4)OC
Procedure, shortened: as §1

[4] = compound: CNC(=O)c1ccc(Nc2ncc(C(F)(F)F)c(NCc3nccnc3N(C)S(C)(=O)=O)n2)cc1 [defactinib]
Procedure, shortened: as §1

[5] = compound: CNc1nc(-c2ccc3c(N)n[nH]c3c2)cc(N2C[C@@H](C(=O)NC3CCCCC3)CC[C@H]2C)n1
Procedure, shortened: as §1

[6] = compound: COC(=O)N[C@@H](C)CNc1nccc(-c2cn(C(C)C)nc2-c2cc(Cl)cc(NS(C)(=O)=O)c2F)n1 [encorafenib]
Procedure, shortened: as §1

[7] = compound: COC(=O)[C@H](CCSC)NC(=O)C1=C(C=C(C=C1)NC[C@H](CS)N)C2=CC=CC=C2
Procedure, shortened: as §1

[8] = compound: COc1cc(Nc2ncc3c(n2)-c2ccc(Cl)cc2C(c2c(F)cccc2OC)=NC3)ccc1C(=O)O [alisertib]
Procedure, shortened: as §1

[9] = compound: COc1cc2nc(-c3cc(F)ccc3O)nc(N[C@@H]3CNC[C@H]3C(C)(C)O)c2cc1OC
Procedure, shortened: as §1

[10] = compound: COc1cc2ncnc(Nc3ccc(F)c(Cl)c3)c2cc1OCCCN1CCOCC1 [gefitinib]
Procedure, shortened: as §1

Measured: log2 fold change

SASS6 (UniProt Q6UVJ0)
inactive: [1] 0.051 | [2] -0.104 | [3] 0.018 | [4] 0.03 | [5] -0.002 | [6] 0.053 | [7] 0.085 | [8] -0.019 | [9] 0.005 | [10] 0.001

RBBP8 isoform 2 (UniProt Q99708)
inactive: [1] 0.013 | [2] 0.07 | [3] 0.061 | [4] -0.023 | [5] 0.108 | [6] -0.039 | [7] -0.074 | [8] -0.008 | [9] 0.009 | [10] -0.014

RTTN (UniProt Q86VV8)
inactive: [1] 0.088 | [2] -0.242 | [3] 0.082 | [4] 0.401 | [5] 0.018 | [6] 0.069 | [7] -0.085 | [8] -0.002 | [9] -0.301 | [10] 0.049

RFC5 (UniProt P40937)
Chain of UniProt P40937 (P40937 whole entry, looked up): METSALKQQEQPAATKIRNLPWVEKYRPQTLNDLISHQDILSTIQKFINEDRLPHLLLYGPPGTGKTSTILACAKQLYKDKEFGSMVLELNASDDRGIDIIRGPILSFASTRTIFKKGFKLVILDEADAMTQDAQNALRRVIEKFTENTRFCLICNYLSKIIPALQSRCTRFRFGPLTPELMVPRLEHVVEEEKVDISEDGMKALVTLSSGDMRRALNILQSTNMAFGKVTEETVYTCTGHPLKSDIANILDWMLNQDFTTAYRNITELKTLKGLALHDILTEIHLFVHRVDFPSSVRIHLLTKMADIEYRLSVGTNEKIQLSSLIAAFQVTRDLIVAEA
inactive: [1] 0.004 | [2] -0.203 | [3] 0.003 | [4] 0.008 | [5] -0.004 | [6] 0.051 | [7] 0.148 | [8] -0.006 | [9] -0.003 | [10] 0

RNASEH2B (UniProt Q5TBB1)
Chain of UniProt Q5TBB1 (Q5TBB1 whole entry, looked up): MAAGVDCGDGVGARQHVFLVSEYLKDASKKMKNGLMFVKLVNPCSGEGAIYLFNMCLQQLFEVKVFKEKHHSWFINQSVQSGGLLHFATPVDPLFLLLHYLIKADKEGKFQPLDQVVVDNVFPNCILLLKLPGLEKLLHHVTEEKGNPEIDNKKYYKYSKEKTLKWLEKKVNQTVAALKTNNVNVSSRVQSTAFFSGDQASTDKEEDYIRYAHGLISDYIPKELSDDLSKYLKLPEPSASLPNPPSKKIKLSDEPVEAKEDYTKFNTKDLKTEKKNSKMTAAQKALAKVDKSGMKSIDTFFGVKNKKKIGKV
active: [7] 0.338
inactive: [1] 0.05 | [2] -0.046 | [3] -0.003 | [4] 0.092 | [5] -0.021 | [6] 0.035 | [8] -0.031 | [9] -0.038 | [10] -0.031

RABL3 (UniProt Q5HYI8)
inactive: [1] -0.023 | [2] -0.193 | [3] 0.154 | [4] 0 | [5] -0.021 | [6] 0.02 | [7] -0.01 | [8] -0.036 | [9] -0.038 | [10] 0.005

RABEPK (UniProt Q7Z6M1)
inactive: [1] 0.03 | [2] -0.048 | [3] 0.004 | [4] 0.014 | [5] -0.025 | [6] 0.004 | [7] 0.032 | [8] 0.002 | [9] 0 | [10] 0.01

RDX (UniProt P35241)
Chain of UniProt P35241 (P35241 whole entry, looked up): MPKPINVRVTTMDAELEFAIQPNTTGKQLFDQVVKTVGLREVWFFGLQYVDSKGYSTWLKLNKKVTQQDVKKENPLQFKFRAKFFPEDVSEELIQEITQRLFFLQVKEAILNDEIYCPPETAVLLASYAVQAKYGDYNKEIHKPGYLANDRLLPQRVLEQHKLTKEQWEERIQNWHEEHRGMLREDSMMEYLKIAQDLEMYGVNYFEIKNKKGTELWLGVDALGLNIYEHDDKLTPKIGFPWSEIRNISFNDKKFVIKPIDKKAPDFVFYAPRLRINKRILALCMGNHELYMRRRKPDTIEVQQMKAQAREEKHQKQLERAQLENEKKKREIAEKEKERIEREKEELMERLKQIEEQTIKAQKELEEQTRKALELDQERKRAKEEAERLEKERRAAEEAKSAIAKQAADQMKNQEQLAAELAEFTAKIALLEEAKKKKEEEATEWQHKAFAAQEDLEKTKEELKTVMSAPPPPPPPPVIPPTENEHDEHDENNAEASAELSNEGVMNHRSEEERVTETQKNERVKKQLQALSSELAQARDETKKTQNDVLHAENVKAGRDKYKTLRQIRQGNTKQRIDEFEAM
inactive: [1] 0.116 | [2] 0.042 | [3] -0.002 | [4] -0.009 | [5] 0.034 | [6] -0.047 | [7] -0.033 | [8] -0.018 | [9] 0 | [10] 0.013

SCO2 (UniProt O43819)
inactive: [1] -0.009 | [2] 0.039 | [3] 0.073 | [4] 0.008 | [5] -0.007 | [6] 0.027 | [8] -0.115 | [9] 0.046 | [10] 0.114
active: [7] -0.607

S100A11 (UniProt P31949)
Chain of UniProt P31949 (P31949 whole entry, looked up): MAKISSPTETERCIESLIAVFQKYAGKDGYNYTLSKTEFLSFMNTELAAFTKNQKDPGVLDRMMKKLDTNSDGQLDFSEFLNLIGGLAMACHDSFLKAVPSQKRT
inactive: [1] 0.085 | [2] 0.075 | [3] 0.029 | [4] 0.059 | [5] -0.011 | [6] -0.021 | [7] 0.007 | [8] 0.024 | [9] -0.01 | [10] -0.089

SDHA (UniProt P31040)
inactive: [1] -0.004 | [2] -0.012 | [3] 0 | [4] -0.04 | [5] 0.002 | [6] -0.023 | [7] -0.04 | [8] -0.023 | [9] -0.014 | [10] -0.031

SESN2 (UniProt P58004)
Chain of UniProt P58004 (P58004 whole entry, looked up): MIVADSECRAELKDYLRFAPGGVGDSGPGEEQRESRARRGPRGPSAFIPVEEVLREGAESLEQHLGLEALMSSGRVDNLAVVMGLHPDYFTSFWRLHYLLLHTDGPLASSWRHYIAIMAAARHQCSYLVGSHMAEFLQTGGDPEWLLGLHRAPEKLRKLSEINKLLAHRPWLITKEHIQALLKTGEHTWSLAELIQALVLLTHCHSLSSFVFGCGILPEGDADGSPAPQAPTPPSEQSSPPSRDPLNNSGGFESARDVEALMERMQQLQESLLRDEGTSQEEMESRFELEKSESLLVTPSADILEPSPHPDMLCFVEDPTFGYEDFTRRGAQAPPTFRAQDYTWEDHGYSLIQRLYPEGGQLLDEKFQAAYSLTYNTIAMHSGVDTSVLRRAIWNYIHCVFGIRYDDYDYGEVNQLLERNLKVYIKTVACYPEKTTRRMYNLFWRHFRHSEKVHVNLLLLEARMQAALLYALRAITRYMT
inactive: [1] 0.028 | [2] -0.093 | [3] -0.028 | [4] 0.039 | [5] 0.033 | [6] 0.038 | [7] -0.001 | [8] -0.026 | [9] -0.045 | [10] -0.034

RAE1 (UniProt P78406)
inactive: [1] -0.038 | [2] -0.072 | [3] 0.039 | [4] -0.004 | [5] -0.044 | [6] 0.038 | [8] -0.015 | [9] -0.002 | [10] 0.033
active: [7] 0.345

RAD51C (UniProt O43502)
Chain of UniProt O43502 (O43502 whole entry, looked up): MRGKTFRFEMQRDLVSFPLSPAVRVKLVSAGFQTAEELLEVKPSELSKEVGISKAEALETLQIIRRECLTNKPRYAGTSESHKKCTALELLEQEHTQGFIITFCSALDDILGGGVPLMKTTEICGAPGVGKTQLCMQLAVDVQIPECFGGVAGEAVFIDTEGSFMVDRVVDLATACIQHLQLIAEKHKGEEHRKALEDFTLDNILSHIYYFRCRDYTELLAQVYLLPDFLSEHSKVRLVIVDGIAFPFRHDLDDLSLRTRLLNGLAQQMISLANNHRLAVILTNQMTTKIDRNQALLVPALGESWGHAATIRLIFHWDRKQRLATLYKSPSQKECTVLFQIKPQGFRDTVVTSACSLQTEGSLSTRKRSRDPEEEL
inactive: [1] 0.061 | [2] -0.081 | [3] 0.002 | [4] 0.035 | [5] 0.072 | [6] -0.058 | [7] 0.004 | [8] -0.005 | [9] 0.047 | [10] -0.016

SAR1A (UniProt Q9NR31)
inactive: [1] -0.034 | [2] 0.153 | [3] 0.03 | [4] 0.086 | [5] 0.086 | [6] 0.152 | [7] 0.084 | [8] 0.134 | [9] 0.161 | [10] 0.156

RFC4 (UniProt P35249)
Chain of UniProt P35249 (P35249 whole entry, looked up): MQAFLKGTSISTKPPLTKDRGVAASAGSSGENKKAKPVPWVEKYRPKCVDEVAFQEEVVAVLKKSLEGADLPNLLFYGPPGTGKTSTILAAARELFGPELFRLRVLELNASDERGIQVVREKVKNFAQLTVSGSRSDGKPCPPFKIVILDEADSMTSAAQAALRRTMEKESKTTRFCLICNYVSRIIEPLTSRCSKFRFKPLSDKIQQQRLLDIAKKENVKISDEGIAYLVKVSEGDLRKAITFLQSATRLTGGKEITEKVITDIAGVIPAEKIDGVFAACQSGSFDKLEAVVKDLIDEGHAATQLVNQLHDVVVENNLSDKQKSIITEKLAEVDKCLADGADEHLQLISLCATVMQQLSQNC
inactive: [1] -0.018 | [2] -0.119 | [3] 0.018 | [4] 0.009 | [5] -0.043 | [6] 0.018 | [7] 0.088 | [8] 0.022 | [9] 0.003 | [10] -0.006

RAB21 (UniProt Q9UL25)
inactive: [1] 0.069 | [2] 0.034 | [3] 0.048 | [4] -0.025 | [5] 0.026 | [6] 0.005 | [7] -0.072 | [8] 0.015 | [9] 0.013 | [10] 0.003

SERINC3 (UniProt Q13530)
inactive: [1] -0.074 | [2] -0.008 | [3] 0.057 | [4] -0.091 | [5] 0.065 | [6] 0.023 | [7] -0.109 | [8] -0.047 | [9] 0.055 | [10] 0.014

RNF113A (UniProt O15541)
Chain of UniProt O15541 (O15541 whole entry, looked up): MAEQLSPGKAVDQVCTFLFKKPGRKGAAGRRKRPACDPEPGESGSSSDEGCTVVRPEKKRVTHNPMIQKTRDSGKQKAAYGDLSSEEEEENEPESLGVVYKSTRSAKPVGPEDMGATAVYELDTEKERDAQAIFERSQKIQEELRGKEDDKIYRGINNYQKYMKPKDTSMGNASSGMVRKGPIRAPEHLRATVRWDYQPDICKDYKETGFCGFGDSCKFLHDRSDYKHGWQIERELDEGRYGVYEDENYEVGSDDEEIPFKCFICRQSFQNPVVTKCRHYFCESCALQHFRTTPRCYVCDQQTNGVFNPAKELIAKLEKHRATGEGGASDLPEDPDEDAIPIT
inactive: [1] -0.062 | [2] 0.05 | [3] 0.014 | [4] -0.013 | [5] 0.022 | [6] -0.019 | [7] -0.017 | [8] -0.015 | [9] 0.015 | [10] 0.004

RFC3 (UniProt P40938)
inactive: [1] -0.008 | [2] -0.142 | [3] 0.024 | [4] 0.036 | [5] -0.014 | [6] 0.002 | [7] -0.005 | [8] 0.007 | [9] 0.029 | [10] -0.075

SERPINI1 (UniProt Q99574)
Chain of UniProt Q99574 (Q99574 whole entry, looked up): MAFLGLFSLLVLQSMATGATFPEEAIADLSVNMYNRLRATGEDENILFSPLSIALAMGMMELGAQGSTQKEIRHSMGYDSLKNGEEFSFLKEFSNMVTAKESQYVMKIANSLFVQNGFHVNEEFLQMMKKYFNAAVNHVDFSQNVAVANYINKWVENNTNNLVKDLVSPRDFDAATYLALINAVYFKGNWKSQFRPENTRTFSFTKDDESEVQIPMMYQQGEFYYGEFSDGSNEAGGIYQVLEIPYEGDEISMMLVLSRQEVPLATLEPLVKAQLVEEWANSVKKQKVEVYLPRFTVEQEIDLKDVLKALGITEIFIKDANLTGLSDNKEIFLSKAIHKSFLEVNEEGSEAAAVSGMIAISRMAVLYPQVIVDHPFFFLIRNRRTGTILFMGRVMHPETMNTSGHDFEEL
inactive: [1] -0.031 | [2] 0.015 | [3] -0.001 | [4] 0.019 | [5] -0.042 | [6] 0.02 | [7] -0.074 | [8] -0.064 | [9] 0.013 | [10] 0.048

RBSN (UniProt Q9H1K0)
Chain of UniProt Q9H1K0 (Q9H1K0 whole entry, looked up): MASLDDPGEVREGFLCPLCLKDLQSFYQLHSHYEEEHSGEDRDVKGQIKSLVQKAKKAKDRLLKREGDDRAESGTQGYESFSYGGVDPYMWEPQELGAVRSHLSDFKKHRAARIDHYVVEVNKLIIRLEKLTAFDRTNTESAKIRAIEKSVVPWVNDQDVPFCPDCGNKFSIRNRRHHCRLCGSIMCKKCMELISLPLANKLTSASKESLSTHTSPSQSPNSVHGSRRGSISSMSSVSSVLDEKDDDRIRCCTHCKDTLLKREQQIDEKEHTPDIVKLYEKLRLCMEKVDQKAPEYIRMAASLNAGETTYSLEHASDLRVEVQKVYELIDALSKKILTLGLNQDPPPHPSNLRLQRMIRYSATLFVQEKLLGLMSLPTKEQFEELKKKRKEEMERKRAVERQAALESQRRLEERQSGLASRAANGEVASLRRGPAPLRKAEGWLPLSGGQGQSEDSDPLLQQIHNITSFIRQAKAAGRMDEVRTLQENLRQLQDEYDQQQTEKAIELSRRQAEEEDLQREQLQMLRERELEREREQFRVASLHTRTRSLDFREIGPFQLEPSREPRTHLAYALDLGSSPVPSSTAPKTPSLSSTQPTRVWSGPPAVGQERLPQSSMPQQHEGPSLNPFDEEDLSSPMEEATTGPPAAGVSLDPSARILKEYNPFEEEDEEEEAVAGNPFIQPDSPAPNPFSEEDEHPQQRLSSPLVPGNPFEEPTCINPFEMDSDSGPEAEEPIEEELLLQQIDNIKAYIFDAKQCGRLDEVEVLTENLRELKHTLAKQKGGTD
inactive: [1] -0.031 | [2] 0.005 | [3] -0.047 | [4] 0.015 | [5] -0.014 | [6] 0.089 | [7] -0.048 | [8] 0.019 | [9] 0.015 | [10] 0.059

RPS4X (UniProt P62701)
inactive: [1] 0.039 | [2] 0.032 | [3] -0.03 | [4] -0.027 | [5] 0.029 | [6] -0.036 | [7] 0.063 | [8] 0.004 | [9] 0.002 | [10] -0.028

QTRT2 isoform 4 (UniProt Q9H974)
inactive: [1] -0.105 | [2] 0.003 | [3] 0.018 | [4] -0.014 | [5] 0 | [6] -0.018 | [7] -0.044 | [8] 0.016 | [9] 0.008 | [10] 0.031

RPS26P11 (UniProt Q5JNZ5)
inactive: [1] -0.216 | [2] 0.038 | [3] -0.064 | [4] 0.011 | [5] 0.02 | [6] 0.007 | [7] 0.006 | [8] -0.006 | [9] -0.032 | [10] -0.056

RHOU (UniProt Q7L0Q8)
inactive: [1] 0.007 | [2] 0.005 | [3] -0.036 | [4] -0.073 | [5] -0.17 | [6] -0.088 | [7] 0.164 | [8] -0.014 | [9] 0.024 | [10] -0.017

SCCPDH (UniProt Q8NBX0)
inactive: [1] -0.051 | [2] 0.044 | [3] 0.05 | [4] 0.028 | [5] 0.333 | [6] -0.076 | [7] 0.129 | [8] -0.011 | [9] 0.005 | [10] -0.063

RIOK3 (UniProt O14730)
Chain of UniProt O14730 (O14730 whole entry, looked up): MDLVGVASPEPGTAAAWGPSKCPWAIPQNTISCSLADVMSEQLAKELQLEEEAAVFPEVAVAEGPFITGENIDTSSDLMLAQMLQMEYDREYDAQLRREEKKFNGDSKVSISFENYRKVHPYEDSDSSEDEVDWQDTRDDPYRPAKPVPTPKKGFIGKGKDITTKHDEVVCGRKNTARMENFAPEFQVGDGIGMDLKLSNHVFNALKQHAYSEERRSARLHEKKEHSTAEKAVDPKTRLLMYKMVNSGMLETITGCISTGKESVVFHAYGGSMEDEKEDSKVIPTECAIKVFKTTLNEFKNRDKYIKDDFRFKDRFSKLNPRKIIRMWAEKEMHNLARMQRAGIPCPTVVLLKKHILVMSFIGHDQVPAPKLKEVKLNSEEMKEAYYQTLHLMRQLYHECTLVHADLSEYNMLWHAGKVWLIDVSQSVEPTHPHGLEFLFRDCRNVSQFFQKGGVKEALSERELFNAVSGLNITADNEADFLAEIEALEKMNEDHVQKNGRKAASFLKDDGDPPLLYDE
inactive: [1] -0.04 | [3] 0.029 | [4] 0.018 | [5] 0.12 | [6] 0.058 | [7] 0.132 | [8] -0.006 | [9] 0 | [10] 0.055
active: [2] -0.273

RNF181 (UniProt Q9P0P0)
Chain of UniProt Q9P0P0 (Q9P0P0 whole entry, looked up): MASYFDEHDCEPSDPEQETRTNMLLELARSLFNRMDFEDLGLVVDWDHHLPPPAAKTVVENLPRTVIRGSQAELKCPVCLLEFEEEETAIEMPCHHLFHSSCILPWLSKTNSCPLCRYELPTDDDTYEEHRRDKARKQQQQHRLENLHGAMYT
inactive: [1] 0 | [2] 0.021 | [3] 0.037 | [4] 0.044 | [5] -0.008 | [6] 0.029 | [7] -0.201 | [8] -0.011 | [9] -0.004 | [10] -0.083

QRSL1 (UniProt Q9H0R6)
inactive: [1] -0.028 | [2] -0.021 | [3] -0.012 | [4] -0.068 | [5] -0.051 | [6] -0.015 | [7] -0.005 | [8] 0.014 | [9] 0.014 | [10] -0.045
